In PubChem BioAssay (NCI) one finds growth data, which are given here for 38 compounds.

Compounds without any hit were thinned out: in the full panel of roughly 83,000, 20% have a hit.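 Plates (96-well) were seeded with cells, treated with compound at one concentration, and incubated for 48 hours before percent growth was determined.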 The source made the active and inactive calls. How the source made its calls: active means growth percent below 10; inactive means the rest.

The subject of this assay is RPMI-8226 leukemia. Kind of assay: NCI-60 one-dose screen, 48 h (100 = growth as untreated, 0 = no growth, -100 = all killed). Conditions: 10 µM unless noted.
`CN1CCN(Cc2ccc(NC(=O)c3cncc(C#Cc4cnc5ccc(OCC6(C)COC6)nn45)c3)cc2C(F)(F)F)CC1`: the growth was -17.7% (active).
To `CC(=O)c1cc(C(=O)c2ccc(Br)cc2)n2cc(C)cc(C)c12` belongs 62.9% (inactive); to `COC(=O)C[Se]C(=O)Cc1c(C)n(C(=O)c2ccc(Cl)cc2)c2ccc(OC)cc12`, 90.8% (inactive).
Regarding `N#Cc1cccc(CN2CCC3=C(C2)C(=O)N(Cc2ccc(Cl)cc2)C2=NCCCN23)c1`, the growth is 18.7% (inactive).
In the case of `C=CCn1c(SCC(=O)Nc2ccc(C(=O)/C=C/c3ccc(C)cc3)cc2)nnc1-c1c[nH]c2ccccc12` it was 34.9% (inactive); in that of `CCCn1cnc2c(c1=N)C(c1ccc(OC)cc1)c1sc3c(CC)cccc3c1O2` (stereo not drawn), -8.82% (active); in that of `Cc1ccc(-c2cc3nc(C(Cl)Cl)nc(C)n3n2)cc1`, 94.6% (inactive).
Turning to `CCOC(=O)C(=O)CC(=O)N1C(=S)NC(=O)C1CC(C)C` (stereo not drawn), the growth was 107% (inactive).
To `COc1ccc(-c2nc(C(Cl)Cl)nc3cc(-c4ccccc4)nn23)cc1` belongs 14.9% (inactive); to `CNC(=O)c1cc(-c2ccc(NS(=O)(=O)c3ccc(C)cc3)cc2)nc2cccnc12`, 110% (inactive); to `NC(N)=Nc1ccc(Oc2cccc(Nc3ccc(Cl)c(C(F)(F)F)c3)c2)cn1`, -29.6% (active).
In the case of `CCN1CCN(Cc2ccc(C(=O)Nc3ccc(C)c(Oc4ccc(-c5[nH]nc6ncnc(N)c56)cc4)c3)cc2C(F)(F)F)CC1` it was 65.8% (inactive).
For `COc1ccc(NC(=O)Nc2ccc3c(ccn3C(=O)c3cccc(F)c3)c2)cc1`, the growth is 78.9% (inactive).
Take `CCn1c(SCC(=O)Nc2cccc(C(=O)/C=C/c3ccccc3Cl)c2)nc2ccccc2c1=O`: the growth is 6.75% (active).
In the case of `COc1ccc(-c2nn(-c3ccc(S(C)(=O)=O)cc3)cc2/C=N/O)cc1` it was 102% (inactive).
To `NC(N)=Nc1ccc(Oc2ccc(Nc3ccc(Cl)c(C(F)(F)F)c3)cc2)cc1` belongs 41.9% (inactive); to `COc1ccc(NC(=O)CSc2nnc(-c3ccc4nc(-c5ccc(OC)c(OC)c5)[nH]c4c3)o2)cc1OC`, 98.6% (inactive).
In the case of `Cc1ccc(-n2c(/C=C3\C(=O)Nc4ccccc43)ccc2CO)cc1` it was 69.4% (inactive); in that of `O=C(NNc1nc2cc(F)ccc2n2c(CO)ccc12)c1cnccn1`, 21% (inactive).
Regarding `Nc1ccccc1NC(=O)c1ccc(NC(=O)C/C=C/c2cccnc2)cn1`, the growth was -12% (active).
In the case of `Cn1ccnc1C(=O)/C=C/c1ccc(CNC(=O)c2c(F)c(F)c(F)c(F)c2F)cc1` it was 9.9% (active); in that of `C#C[C@]1(O)CC[C@H]2[C@@H]3CC=C4c5sc(-c6cccc(O)c6)nc5CC[C@]4(C)[C@H]3CC[C@@]21C`, -33% (active).
Take `COc1cc2c(cc1OC)C(Sc1ccc(F)cc1)c1c(nc(N)c(C#N)c1N)O2` (stereo not drawn): the growth was -28% (active).
In the case of `N#Cc1cn(Cc2ccc(Cl)cc2Cl)c(C(=O)c2ccc(Br)cc2)c1N` it was 111% (inactive).
Take `O=C(O)c1ccc(-n2cc(CNc3cc(F)c(F)c(F)c3)c(-c3cccc(F)c3)n2)cc1`: the growth is 86.7% (inactive).
Regarding `CCc1cccc(NC(=O)CNc2cc(S(=O)(=O)N(C)C)cc(C)c2C)c1`, the growth was 65.7% (inactive).
For `COc1ccc2c(c1)c(-c1cc(N)n3nc(-c4cn(C)c5ccc(OC)cc45)cc3n1)cn2C`, the growth is -0.83% (active).
With `C=C(C=O)[C@@H]1CC[C@]2(COC(C)=O)CC[C@]3(C)C(CC[C@@H]4[C@@]5(C)CC[C@H](OC(C)=O)C(C)(C)[C@@H]5CC[C@]43C)[C@@H]12` (stereo partly drawn), the growth is -18.4% (active).
As for `COc1ccc(-c2nc3ccc(-c4nnc(SCC(=O)Nc5ccc(C(=O)/C=C/c6ccc(Cl)cc6)cc5)o4)cc3[nH]2)cc1`, the growth is 79.9% (inactive).
In the case of `COc1ccc(/C=C(\C#N)C(=O)N2c3ccccc3Sc3ccc(SC)cc32)cc1F` it was 95.6% (inactive); in that of `O=C(CNc1nc(-c2cccc([N+](=O)[O-])c2)cs1)Nc1cccc(Cl)c1`, 98% (inactive); in that of `CC1(C)CC[C@]23CC[C@]4(C)[C@H](CC[C@@H]5[C@@]6(C)CCCN(CO)C(C)(C)[C@@H]6CC[C@]54C)[C@H]2[C@H]1OC3`, 21.8% (inactive).
To `C=C(C=O)[C@@H]1CC[C@]2(C)[C@H](CC=C3[C@H]4[C@@H](C)[C@H](C)CC[C@]4(C(=O)OC)CC[C@]32C)[C@@]1(C)CCC#N` belongs -11.9% (active); to `CN(C)C(=O)c1cc(-c2ccc3ncnc(NCc4ccccc4)c3c2)cnc1N`, 50.5% (inactive); to `O=S(=O)(NCCCNc1nccc(-c2[nH]c(-c3ccccc3)nc2-c2ccc(Cl)c(O)c2)n1)c1cccc2ccccc12`, 9.64% (active).
To `Nc1ccccc1NC(=O)c1ccc(NC(=O)C/C=C/c2cccnc2)cc1` belongs 6.76% (active); to `COc1cc(-c2nc(SCCC(C)C)nc(NNC(=O)c3ccncc3)c2C#N)cc(OC)c1OC`, 100% (inactive); to `O=C(NNc1nc2cc(F)c(F)cc2n2cccc12)c1cnccn1`, 30.5% (inactive).
